Measurements as given in PubChem BioAssay (NCI).
Compounds without any hit were thinned out: in the full panel of roughly 83,000, 20% have a hit.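 The endpoint reported here, percent growth, reads 100 for growth as untreated, 0 for no net growth and -100 for all cells dead.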 Calls of active or inactive are those of the source. How the source made its calls: active means growth percent below 10; inactive means the rest.

Tests used:
Test in all cases: NCI-60 one-dose screen, 48 h (100 = growth as untreated, 0 = no growth, -100 = all killed)
[1] = test system: SR leukemia; details: 10 µM unless noted
[2] = test system: OVCAR-8 ovarian; details: 10 µM unless noted
[3] = test system: OVCAR-5 ovarian; details: 10 µM unless noted
[4] = test system: OVCAR-4 ovarian; details: 10 µM unless noted
[5] = test system: IGROV1 ovarian; details: 10 µM unless noted
[6] = test system: OVCAR-3 ovarian; details: 10 µM unless noted
[7] = test system: HS 578T breast; details: 10 µM unless noted
[8] = test system: NCI/ADR-RES ovarian; details: 10 µM unless noted
[9] = test system: T-47D breast; details: 10 µM
[10] = test system: BT-549 breast; details: 10 µM unless noted
[11] = test system: MDA-MB-435 melanoma; details: 10 µM unless noted
[12] = test system: SW-620 colon; details: 10 µM unless noted
[13] = test system: MCF7 breast; details: 10 µM unless noted
[14] = test system: HCT-116 colon; details: 10 µM unless noted
[15] = test system: HCC-2998 colon; details: 10 µM unless noted
[16] = test system: KM12 colon; details: 10 µM unless noted
[17] = test system: RPMI-8226 leukemia; details: 10 µM
[18] = test system: SK-OV-3 ovarian; details: 10 µM

Measured: growth

NC(=O)c1cccc(-n2ccc3cc(NC(=O)Nc4ccc(Cl)c(Cl)c4)ccc32)n1
inactive: [1] 45.5% | [2] 80.9% | [3] 106% | [4] 68.2% | [5] 87.9% | [6] 82.9% | [7] 58.5% | [8] 91.8% | [9] 49.3% | [10] 65.8% | [11] 61% | [12] 94.2% | [13] 57.7% | [14] 71.9% | [15] 97.7% | [16] 55.5%

COc1cc2cc(Oc3ccc(NC(=O)Nc4cccc(C(F)(F)F)c4)cc3)c(C)nc2cc1OCCN1CCCCC1
active: [1] -19.4% | [2] -38.7% | [4] -12.9% | [5] -31.2% | [6] -92.6% | [7] -53.6% | [11] -92.8% | [12] -82% | [13] -80.4% | [14] -23.1% | [15] -50% | [16] -92.2%
inactive: [3] 61.6% | [8] 20.1% | [10] 79.5%

CC(C)(C)[Si](C)(C)OC1[C@@H](O[Si](C)(C)C(C)(C)C)[C@@H](CNC(=O)NC(=O)C(F)(F)F)O[C@H]1n1cnc2c(NC(=O)Nc3ccccc3)ncnc21 (stereo not given in full)
active: [17] 4.89% | [6] -54.1% | [11] -4.83%
inactive: [2] 82% | [3] 88.8% | [4] 78.4% | [18] 89.7% | [5] 71.2% | [7] 49.5% | [8] 85.5% | [9] 85.5% | [10] 96% | [12] 71.2% | [13] 48.3% | [14] 57.2% | [15] 79.3% | [16] 24%

COc1cccc(C2C3=C(COC3=O)N(CCO)c3cc4c(cc32)OCO4)c1 (stereo not given)
active: [6] -64.9% | [7] 2.25% | [8] -16.2% | [11] -40.1% | [14] 8.72% | [15] 5.59%
inactive: [17] 31.4% | [2] 42.3% | [3] 35.6% | [4] 40.6% | [18] 20.8% | [5] 30.4% | [9] 49.1% | [10] 37.2% | [12] 22.4% | [13] 14.6% | [16] 14.3%

N#Cc1c(O)c2c(c(O)c1C#N)C(=O)c1ccccc1C2=O
inactive: [1] 15.4% | [3] 108% | [18] 109% | [5] 23.9% | [7] 70.1% | [9] 23.2% | [10] 69.1% | [15] 34.5% | [16] 73.4%
active: [2] 2.33% | [6] -9.86% | [11] -91.2% | [12] 8.21% | [14] 1.88%

c1ccc(-c2nc(N3CCOCC3)c3c4c(sc3n2)CCCCCC4)nc1
active: [13] 3.9%
inactive: [17] 33.3% | [2] 42.4% | [3] 57.2% | [4] 42.2% | [18] 65.7% | [5] 42.1% | [6] 68.2% | [7] 53.4% | [8] 25.9% | [9] 17.8% | [10] 58.3% | [11] 61.9% | [12] 86.9% | [14] 27.7% | [15] 72.7% | [16] 44.7%

O=S(=O)(/N=C1C=C/C(=N\S(=O)(=O)c2ccccc2)c2ccccc2\1)c1ccccc1
active: [11] 0.648%
inactive: [17] 77.9% | [2] 94.9% | [3] 114% | [4] 91.9% | [18] 104% | [5] 112% | [6] 101% | [7] 112% | [8] 102% | [9] 93.1% | [10] 104% | [12] 112% | [14] 94.5%

O=C(Nc1ccccc1O)c1ccc(NS(=O)(=O)c2cccc3cccnc23)cc1
inactive: [17] 15.3% | [2] 23.9% | [3] 16.5% | [4] 74.5% | [18] 64.5% | [5] 58.6% | [6] 62.5% | [7] 37.3% | [8] 29.2% | [10] 55.6% | [11] 32.6% | [12] 30% | [13] 42.3% | [14] 23.7% | [15] 57.3% | [16] 74.8%

COc1ccccc1CNCCCCCCCCCCCCN1C(=O)c2ccc3c4c(ccc(c24)C1=O)C(=O)N(CCCCCCCCCCCCNCc1ccccc1OC)C3=O
inactive: [3] 100% | [4] 92.3% | [18] 117% | [5] 83% | [6] 44.5% | [8] 85% | [9] 119% | [10] 70.5% | [11] 58% | [12] 74.1% | [13] 26.7% | [15] 80.9% | [16] 46.6%
active: [17] 2.41% | [2] -60.9% | [7] -9.15% | [14] -43%

Cc1c(C(=O)Nc2nc(-c3ccccc3)cs2)nnn1-c1ccccc1Br
inactive: [1] 17% [50 µM] | [2] 40.1% [50 µM] | [3] 77.4% [50 µM] | [5] 68.3% [50 µM] | [6] 57.3% [50 µM] | [7] 65.3% [50 µM] | [8] 38.1% [50 µM] | [10] 35.5% [50 µM] | [11] 20.1% [50 µM] | [13] 19% [50 µM] | [14] 32.6% [50 µM] | [15] 72.7% [50 µM] | [16] 36.3% [50 µM]

O=C(CC(O)c1ccccc1)Nc1ccccn1 (stereo not given)
inactive: [17] 93.8% | [2] 100% | [3] 104% | [4] 97.1% | [18] 94% | [5] 108% | [6] 108% | [7] 106% | [8] 106% | [9] 94.1% | [11] 97.9% | [12] 109% | [13] 103% | [14] 97.6% | [15] 102% | [16] 103%

CC(=O)c1cc(C)c(OC(=O)c2ccccc2)c(C)c1
inactive: [17] 80.4% | [2] 103% | [3] 106% | [4] 91.6% | [18] 103% | [5] 123% | [6] 106% | [7] 100% | [8] 97.9% | [9] 74.9% | [10] 97.6% | [11] 95.2% | [12] 103% | [13] 105% | [14] 93.7% | [15] 100% | [16] 104%

CN1CCN(C(=O)OCCOCCOC(=O)N2CCN(C)CC2)CC1
inactive: [17] 81% | [2] 102% | [3] 104% | [4] 106% | [18] 117% | [5] 132% | [6] 117% | [7] 111% | [8] 96.3% | [9] 109% | [10] 98.7% | [11] 98.9% | [12] 117% | [13] 102% | [14] 94.8% | [15] 98.4% | [16] 104%

Cc1c(C(=O)Nc2nc(-c3ccccc3)cs2)nnn1-c1cccc2ccccc12
inactive: [1] 29.2% [50 µM] | [2] 50.9% [50 µM] | [3] 86.8% [50 µM] | [4] 23.7% [50 µM] | [5] 69.9% [50 µM] | [6] 71.8% [50 µM] | [7] 79.5% [50 µM] | [8] 65.1% [50 µM] | [10] 56.7% [50 µM] | [11] 47.2% [50 µM] | [13] 38.7% [50 µM] | [14] 30% [50 µM] | [15] 87.7% [50 µM] | [16] 65% [50 µM]

Nc1cccc2c(=S)c3ccccc3[nH]c12
inactive: [1] 111% | [2] 93.7% | [3] 92.9% | [4] 83% | [5] 86.9% | [6] 91% | [7] 94.3% | [8] 101% | [10] 102% | [11] 106% | [14] 93.4% | [15] 106% | [16] 102%

Cn1c2ccc(Cl)cc2c2nn(C(=O)c3ccccc3)c(=O)nc21
inactive: [17] 106% | [2] 101% | [3] 99.5% | [4] 114% | [18] 114% | [5] 110% | [6] 111% | [7] 104% | [8] 106% | [10] 122% | [11] 111% | [12] 99.3% | [13] 94.7% | [14] 104% | [15] 111% | [16] 106%

CCCCC(=O)N/N=C/c1cc(I)cc(I)c1O
inactive: [17] 53% | [2] 36.6% | [3] 59.6% | [4] 34.1% | [18] 58.6% | [5] 35.8% | [6] 18.7% | [7] 76.6% | [8] 23.9% | [9] 52.1% | [10] 55.2% | [11] 56.7% | [12] 54.6% | [14] 15.1% | [15] 66.5% | [16] 53.2%
